Article PMC4102417

tested on: murine 3T3 fibroblasts; assay: primary screen, percent viability or growth; higher = less effect of the substance
Protocol: Similarly, for measuring the cytotoxicity concentration (CC50) for 3T3 fibroblast cells, cultures were incubated with drugs for 72 hours and developed using Alamar Blue (Alamar Biosciences Inc, Sacramento, CA) as previously described.

SMILES	Mammalian (3T3) cell % growth at 10 uM [%]
CCC1(O)CC(O)c2c(cc3c(c2O)C(=O)c2c(O)ccc(O)c2C3=O)C1C(=O)OC (centres unmarked)	46.5
Nc1ccn([C@@H]2O[C@H](CO)[C@@H](O)[C@@H]2O)c(=O)n1	48.4
CC(C)CCCC(C)C1CCC2C3CC(=O)C4CC(O)CCC4(C)C3CCC12C (centres unmarked)	100
CCN(CC)CCCC(C)Nc1c2ccc(Cl)cc2nc2ccc(OC)cc12.Cl.Cl (centres unmarked)	5.3
Cc1cc(/C=C/c2ccc3cc(N(C)C)ccc3[n+]2C)c(C)n1-c1ccccc1.O=C([O-])c1cc2ccccc2c(Cc2c(O)c(C(=O)O)cc3ccccc23)c1O	50
CC[C@H](C)C(=O)O[C@H]1CCC=C2C=C[C@H](C)[C@H](CC[C@@H]3C[C@@H](O)CC(=O)O3)[C@H]21	2.9
CC(=O)OC1CCC2(C)C3=C(CCC2C1(C)C)C1(C)CCC(C(C)CCC=C(C)C)C1(C)CC3 (centres unmarked)	87.6
CC(=O)OC1CC2C(C)(C)C(=O)C=CC2(C)C2CCC3(C)C(=CC(=O)OC3c3ccoc3)C12C (centres unmarked)	56.1
COc1cc2nc(N3CCN(C(=O)c4ccco4)CC3)nc(N)c2cc1OC.Cl	70.7
NC(=O)c1cc([N+](=O)[O-])cc([N+](=O)[O-])c1	97.2
Cc1nc2ccccn2c(=O)c1CCN1CCC(C(=O)c2ccc(F)cc2)CC1	91.6
CC(C)C[C@H]1C(=O)N2CCC[C@H]2[C@]2(O)O[C@](NC(=O)[C@@H]3C=C4c5cccc6[nH]c(Br)c(c56)C[C@H]4N(C)C3)(C(C)C)C(=O)N12.CS(=O)(=O)O	92.1
CC(=O)OC1CC2C(C)(C)C(=O)CCC2(C)C2CCC3(C)C(c4ccoc4)OC(=O)C4OC43C12C (centres unmarked)	81.4
CC(C)C(C)/C=C/C(C)C1CCC2C3=CC=C4CC(O)CCC4(C)C3CCC21C (centres unmarked)	99.6
CC1OC(=O)C(C(C)C)NC(=O)C(C(C)C)OC(=O)C(C(C)C)NC(=O)C(C)OC(=O)C(C(C)C)NC(=O)C(C(C)C)OC(=O)C(C(C)C)NC(=O)C(C)OC(=O)C(C(C)C)NC(=O)C(C(C)C)OC(=O)C(C(C)C)NC1=O (centres unmarked)	16.4
N#Cc1nn(-c2c(Cl)cc(C(F)(F)F)cc2Cl)c(N)c1S(=O)C(F)(F)F (centres unmarked)	100

SMILES	Mammalian (3T3) cell % growth at 10 uM [%]
COc1cc(O)c(C(=O)c2ccccc2)cc1O	47.4
CC1(C)C(=O)C=CC2(C)C1CC(=O)C1(C)C2CCC2(C)C(c3ccoc3)OC(=O)C3OC321 (centres unmarked)	75.8
O=C(/C=C(/O)c1ccccc1)c1ccccc1O	100
COc1cc(OC)c2c(=O)c(O)c(-c3ccc(OC)c(OC)c3)oc2c1	39.6
CC(C)=CCc1c2c(c3occ(-c4ccc(O)cc4)c(=O)c3c1O)C=CC(C)(C)O2	30.6
COc1ccc(-c2cc(=O)c3ccccc3o2)cc1OC	86.4
Clc1ccc(C(OCCN2CCCCC2)c2ccccc2)cc1 (centres unmarked)	100
CCOC(=O)C(CCc1ccccc1)NC1CCc2ccccc2N(CC(=O)O)C1=O.Cl (centres unmarked)	66.8
CCC1(O)CC(OC2CC(N(C)C)C(O)C(C)O2)c2c(cc3c(c2O)C(=O)c2c(O)ccc(O)c2C3=O)C1C(=O)OC (centres unmarked)	0.8
CCCC(C(=O)OCCN(CC)CC)(c1ccccc1)c1ccccc1	100
CC[C@@]1([C@@H]2O[C@@H]([C@H]3O[C@@](O)(CO)[C@H](C)C[C@@H]3C)C[C@@H]2C)CC[C@H]([C@]2(C)CC[C@]3(C[C@H](O)[C@@H](C)[C@@H]([C@@H](C)[C@@H](OC)[C@H](C)C(=O)O)O3)O2)O1	41.3
Oc1ccc(Cl)c2cccnc12	49.7
CC1CCC2(NC1)OC1CC3C4CCC5CC(O)CCC5(C)C4CCC3(C)C1C2C.Cl (centres unmarked)	100
O=c1[nH]c2ccccc2n1C1CCN(CCCC(c2ccc(F)cc2)c2ccc(F)cc2)CC1	8.1
CC1(C)C(=O)C=CC2(C)C1=C(O)C(=O)C1(C)C2CCC2(C)C(c3ccoc3)CC3OC321 (centres unmarked)	25.5
COc1cc(/C=C/C(=O)N2CCC=CC2=O)cc(OC)c1OC	1
